Measured values published in ChEMBL document CHEMBL3988442, “University of Dundee, Small-Polar-MMV Screening Library” (2021).
About 960 (1.5%) of roughly 66,000 compounds showed an effect of 50% or more. What follows is part of a selection rich in strong results, with near analogues and random picks from the rest.

Tested on: Trypanosoma brucei
Test: Trypanosoma brucei 72 hour study
Type: functional, organism-based
Parameters: scale not given: in the data most compounds retested in dose-response had high values

N#CC1(C(=O)N2C[C@H]3CC[C@@H]2CN(Cc2cscn2)C3)CCOCC1
Percent Effect (30 µM, 30.03 µM): -52.3%

Cc1nn(C)c(C)c1C1CCCN1CC(=O)Nc1nccs1 (centres undefined)
Percent Effect (30.3 µM, […]): -4.403%

CNC(=O)[C@@H]1C[C@H]2CN(Cc3csc(C)n3)C[C@H]2N1C(C)C.O=C(O)C(F)(F)F.O=C(O)C(F)(F)F
Percent Effect (30.3 µM, […]): 4.031%

Cc1nc(C(=O)N2CCN(c3ccc(Cl)c(Cl)c3)CC2)cs1
Percent Effect (30.3 µM, […]): 12.74%

Cc1nccc([C@H]2C[C@@H]3CCN(S(C)(=O)=O)C[C@H]3O2)n1
Percent Effect (30.3 µM, […]): -74.86%

Cc1nccc([C@@H]2C[C@@H]3CCN(S(C)(=O)=O)C[C@H]3O2)n1
Percent Effect (30 µM, 30.03 µM): 53.53%

Cc1nccc([C@H]2C[C@@H]3CCN(S(=O)(=O)C4CC4)C[C@H]3O2)n1
Percent Effect (30.3 µM, […]): -36.22%

CCNC(=O)Nc1ccc(N2CCC(OC)CC2)c(C(F)(F)F)c1
Percent Effect (30 µM, 30.03 µM): -0.4307%

COc1ccc(CN2CCc3[nH]nc(C(=O)N(C)C)c3C2)cc1.O=C(O)C(F)(F)F
Percent Effect (30.3 µM, […]): 4.36%

COc1ccc(F)c(CN(CCCn2ccnc2)Cc2ccc(C)s2)c1.O=C(O)CC(O)(CC(=O)O)C(=O)O
Percent Effect (30.3 µM, […]): -24.6%

CN(CC(=O)NC(Cc1ccsc1)c1cccnc1)Cc1cccnc1.Cl (centres undefined)
Percent Effect (30.3 µM, […]): -0.9311%

CC(C)c1noc(CN(C)C(c2ccc(F)cc2)c2cccnc2)n1 (centres undefined)
Percent Effect (30 µM, 30.03 µM): 70.75%

CN(Cc1nnc(C2CC2)o1)C(c1ccc(F)cc1)c1cccnc1 (centres undefined)
Percent Effect (30 µM, 30.03 µM): -93.52%

CC(C)c1nnc(CN(C)C(c2ccc(F)cc2)c2cccnc2)o1 (centres undefined)
Percent Effect (30 µM, 30.03 µM): -53.44%

Cc1noc(NCc2cn(C)nc2-c2cccnc2)n1
Percent Effect (30 µM, 30.03 µM): -14.18%

Cc1noc(NCc2ccc(F)cc2)n1
Percent Effect (30.3 µM, […]): 55.37%

Cc1nnc(NCc2ccc(F)cc2)o1
Percent Effect (30 µM, 30.03 µM): -52.4%

Cc1noc(NCc2cn(C)nc2-c2ccncc2)n1
Percent Effect (30 µM, 30.03 µM): -13.42%

Cc1noc(NCc2ccc(F)cc2F)n1
Percent Effect (30.3 µM, […]): 72.2%

Cc1noc(NCc2cc(F)ccc2F)n1
Percent Effect (30.3 µM, […]): 50.55%

CC(C)(C)c1nnc(NCc2ccc(F)cc2)o1
Percent Effect (30 µM, 30.03 µM): -100%

COCc1cc(NCc2cc(F)ccc2F)n2nccc2n1
Percent Effect (30 µM, 30.03 µM): -36.1%

Cc1noc(CS(=O)(=O)c2cc(F)ccc2F)n1
Percent Effect (30.3 µM, […]): -4.369%

Cc1occc1C(=O)N1CCc2c(CNS(C)(=O)=O)cncc2C1.Cl
Percent Effect (30.3 µM, […]): -7.203%

CN(C)C[C@]12COC[C@H]1CN(C(=O)Cc1ccc3c(c1)OCO3)C2.O=C(O)C(F)(F)F
Percent Effect (30 µM, 30.03 µM): 24.04%

Cn1ncc2c(NC3CCSC3)nc(-c3ccncc3)nc21 (centres undefined)
Percent Effect (30.3 µM, […]): 38.84%

CC(=O)N1CCN(Cc2cccs2)CC2(CC(=O)N(C)C2)C1.O=C(O)C(F)(F)F (centres undefined)
Percent Effect (30.3 µM, […]): -45.81%

CN1CC(=O)N(c2ccsc2)CC12CCN(C(=O)c1cccn1C)C2.O=C(O)C(F)(F)F (centres undefined)
Percent Effect (30 µM, 30.03 µM): -33.31%

Cc1noc([C@@H]2CCO[C@@H]3CCN(Cc4ccc(C)s4)C[C@@H]32)n1.O=C(O)C(F)(F)F
Percent Effect (30 µM, 30.03 µM): 1.711%

O=C(O)C(F)(F)F.O=C(O)c1c(-c2cncnc2)ncc2c1CCN(CC1CCOC1)C2 (centres undefined)
Percent Effect (30.3 µM, […]): -18.52%

CCn1ncc2c1C(COCC1CC1)CN(c1ccncn1)C2.O=C(O)C(F)(F)F.O=C(O)C(F)(F)F (centres undefined)
Percent Effect (30 µM, 30.03 µM): -5.077%

O=C1CCCN1C(CNS(=O)(=O)C1CC1)Cc1cccc(F)c1 (centres undefined)
Percent Effect (30 µM, 30.03 µM): 7.214%

Cc1sc2c(C3CCCN(C(C)C)C3)nc(C)n2c1C (centres undefined)
Percent Effect (30.3 µM, […]): -21.43%

COCCN1CCCC(c2nc(C)n3c(C)c(C)sc23)C1 (centres undefined)
Percent Effect (30.3 µM, […]): -27.06%

Cc1sc2c(C3CCCN(S(C)(=O)=O)C3)nc(C)n2c1C (centres undefined)
Percent Effect (30.3 µM, […]): 73.25%

O=C(O)C(F)(F)F.c1cncc(CN2Cc3nccn3CC(Cn3cncn3)C2)c1 (centres undefined)
Percent Effect (30 µM, 30.03 µM): -73.02%

COc1cccc(C2(CNC(C)c3nnc(C)o3)CCCC2)c1 (centres undefined)
Percent Effect (30.3 µM, […]): -15.21%

Cc1cccc(C2(CNC(C)c3nnc(C)o3)CCCC2)c1 (centres undefined)
Percent Effect (30.3 µM, […]): 99.4%

Cc1nnc(C(C)NCC2(c3ccc(Cl)cc3)CCCC2)o1 (centres undefined)
Percent Effect (30.3 µM, […]): -10.5%

COc1ccc(C2(CNC(C)c3nnc(C)o3)CCCCC2)cc1 (centres undefined)
Percent Effect (30.3 µM, […]): 100.1%

Cc1nnc(C(C)NCC2(c3ccc(F)cc3)CCCCC2)o1 (centres undefined)
Percent Effect (30.3 µM, […]): 9.19%

Cc1nnc(C(C)NCC2(c3ccc(Cl)cc3)CCOCC2)o1 (centres undefined)
Percent Effect (30.3 µM, […]): -12.99%

Cc1nccc(CNC(=O)NC(c2ncc(C)s2)C2CC2)n1 (centres undefined)
Percent Effect (30 µM, 30.03 µM): -69.67%

CN(C)CCOCc1nnc2n1CCN(Cc1ccco1)CC2.O=C(O)C(F)(F)F.O=C(O)C(F)(F)F
Percent Effect (30.3 µM, […]): -5.145%

CCC1=N[C@@]2(CC[C@@H]3CN(Cc4ccc(C)cc4)C[C@@H]32)C(=O)N1C.O=C(O)C(F)(F)F
Percent Effect (30.3 µM, […]): -61.95%

O=C(O)C(F)(F)F.O=C1CC2(CCCCN2C(=O)c2ccncc2)CN1CC1CC1 (centres undefined)
Percent Effect (30.3 µM, […]): -11.8%

O=C(CCn1cncn1)N1CCCC1c1noc(C2CC2)n1 (centres undefined)
Percent Effect (10 µM): -39.57%

COCCN1CCC2(CC1)CC(NC(=O)C1CC1)c1ccccc1O2.O=C(O)C(F)(F)F (centres undefined)
Percent Effect (30.3 µM, […]): -14.66%

O=C(N1CCC(OCc2ccccn2)CC1)C1(c2ccc(F)cc2)CC1
Percent Effect (30 µM, 30.03 µM): -36.15%

CC(=O)NC1CCCc2c1[nH]c1ccc(F)cc21 (centres undefined)
Percent Effect (30 µM, 30.03 µM): -27.6%

Fc1ccc2[nH]c3c(c2c1)CCN1C(c2ccncc2)N2CCC31CC2 (centres undefined)
Percent Effect (30.3 µM, […]): 100.7%

Fc1ccc2[nH]c3c(c2c1)CCN1C(c2ccccn2)N2CCC31CC2 (centres undefined)
Percent Effect (30.3 µM, […]): 100.3%

Fc1ccc2[nH]c(C3CCCN3CCc3ccccn3)nc2c1 (centres undefined)
Percent Effect (30 µM, 30.03 µM): 22.71%

Cc1nc(Nc2ncccn2)cc(C2CCN(CC(C)C)C2)n1 (centres undefined)
Percent Effect (30.3 µM, […]): 4.591%

CN(CCCOc1ccccc1Cl)C(=O)CN1C[C@@H]2CC[C@H](CC1=O)N2
Percent Effect (30.3 µM, […]): -75.76%

COc1ccccc1-c1ncc(CN2C[C@@H](N(C)C)[C@H](C(C)C)C2)s1
Percent Effect (30.3 µM, […]): 89.3%

COc1ccccc1-c1ncc(CN2CCCC[C@H](N(C)C)C2)s1
Percent Effect (30.3 µM, […]): 40.64%

COc1ccccc1-c1ncc(CN2C[C@H](O)[C@@H](N3CCCC3)C2)s1
Percent Effect (30.3 µM, […]): 20.14%

COc1ccc(C2CCCN2C(=O)NCCCn2ccnc2)cc1 (centres undefined)
Percent Effect (30.3 µM, […]): -18.05%
